Measurements from PubChem BioAssay (Tox21).
Inconclusive results are not listed. Active and inactive are the calls of the source. Unless noted, calls follow the shape of the dose curve; as a rule, active = well fitted curve in the direction sought with a large enough effect in the repeat runs; inconclusive = weak or mixed curves; inactive = no such curve, though single readings can be large; an effect the other way counts as inactive or inconclusive.

Columns and labels:
[1] = qHTS RealTime-Glo MT Cell Viability Assay in HEK293 cells - 0 hour (AID 1224880); also: top concentration of the series differs between compounds; nearly all actives have a fitted effect of over 45% in size
Outline: (§1)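 Viable HEK293 cells reduce a cell-permeant prosubstrate; the product diffuses out and is consumed by NanoLuc in the medium to give light. Compounds went in after a 5 h incubation and plates were read over the treatment course.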

[2] = A CellTox Green Cytotoxicity Assay to monitor cytotoxicity in HEK293 cells - 32 hour (AID 1224881); also: nearly all actives have a fitted effect of over 40% in size
Outline: (§2)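 Fluorescence intensity, read at 0, 8, 16, 24, 32 and 40 h of compound treatment, reflected dye binding to DNA of dead HEK293 cells; compounds (23 nL, DMSO) were added 5 h after plating cells with reagent.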

[3] = A CellTox Green Cytotoxicity Assay to monitor cytotoxicity in HepG2 cells - 0 hour (AID 1224882); also: nearly all actives have a fitted effect of over 35% in size
Outline: (§3)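 Using 1536-well format, dye-containing HepG2 suspension was seeded, allowed 5 h at 37 C/5% CO2, dosed by pintool with compounds, positive and negative controls, and imaged for fluorescence across 40 h.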

[4] = A CellTox Green Cytotoxicity Assay to monitor cytotoxicity in HepG2 cells - 32 hour (AID 1224883); also: nearly all actives have a fitted effect of over 50% in size
Outline: as §3

[5] = qHTS RealTime-Glo MT Cell Viability Assay in HepG2 cells - 16 hour (AID 1224885); also: nearly all actives have a fitted effect of over 50% in size; also: potency is read from the fitted curve at half-maximal effect
Outline: (§4)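 HepG2 suspension premixed with RealTime-Glo reagents is plated at 600 cells per well and left 5 h at 37 C/5% CO2. Compounds in DMSO then go in, and bioluminescence reflecting viable cell number is recorded over 40 h.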

[6] = qHTS RealTime-Glo MT Cell Viability Assay in HEK293 cells - 24 hour (AID 1224886); also: nearly all actives have a fitted effect of over 50% in size; also: potency is read from the fitted curve at half-maximal effect
Outline: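 Reads taken at 0, 8, 16, 24, 32 and 40 h from the same wells. HEK293 cells (600/well) carried RealTime-Glo reagents from seeding, with compound added after a 5 h settle at 37 C.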

[7] = qHTS RealTime-Glo MT Cell Viability Assay in HEK293 cells - 8 hour (AID 1224887); also: nearly all actives have a fitted effect of over 50% in size; also: potency is read from the fitted curve at half-maximal effect
Outline: as §1

[8] = A CellTox Green Cytotoxicity Assay to monitor cytotoxicity in HEK293 cells - 16 hour (AID 1224888); also: nearly all actives have a fitted effect of over 35% in size
Outline: as §2

[9] = qHTS RealTime-Glo MT Cell Viability Assay in HepG2 cells - 0 hour (AID 1224889); also: nearly all actives have a fitted effect of over 50% in size
Outline: as §4

[10] = qHTS assay to identify small molecule antagonists of the estrogen receptor alpha (ER-alpha) signaling pathway using the BG1 cell line in the presence of 0.1 nM 17-beta-estradiol - cell viability counter screen (AID 1259241); also: nearly all actives have a fitted effect of over 40% in size; also: potency is read from the fitted curve at half-maximal effect
Outline: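 Following 5 days in phenol red-free medium with charcoal-stripped serum, VM7Luc4E2 cells received test compounds alongside 0.1 nM 17beta-estradiol (final) at 37C for 22 hr. Live cells were then quantified via protease-substrate fluorescence.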

[11] = qHTS assay to identify small molecule antagonists of the androgen receptor (AR) signaling pathway using the MDA cell line in the presence of 0.5 nM R1881 - cell viability counter screen (AID 1259242); also: nearly all actives have a fitted effect of over 45% in size; also: potency is read from the fitted curve at half-maximal effect
Outline: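 Viability of MDA-kb2 cells was multiplexed with the luciferase AR readout; after 16 hr with compounds and R1881 at 0.5 nM final, CellTiter-Fluor fluorescence was recorded.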

[12] = target: Estrogen receptor (Homo sapiens) (UniProt P03372); assay: qHTS assay to identify small molecule antagonists of the estrogen receptor alpha (ER-alpha) signaling pathway using the BG1 cell line in the presence of 0.1 nM 17-beta-estradiol (AID 1259244); also: nearly all actives have a fitted effect of over 50% in size
Chain of Estrogen receptor (Homo sapiens) (P03372 whole entry, looked up): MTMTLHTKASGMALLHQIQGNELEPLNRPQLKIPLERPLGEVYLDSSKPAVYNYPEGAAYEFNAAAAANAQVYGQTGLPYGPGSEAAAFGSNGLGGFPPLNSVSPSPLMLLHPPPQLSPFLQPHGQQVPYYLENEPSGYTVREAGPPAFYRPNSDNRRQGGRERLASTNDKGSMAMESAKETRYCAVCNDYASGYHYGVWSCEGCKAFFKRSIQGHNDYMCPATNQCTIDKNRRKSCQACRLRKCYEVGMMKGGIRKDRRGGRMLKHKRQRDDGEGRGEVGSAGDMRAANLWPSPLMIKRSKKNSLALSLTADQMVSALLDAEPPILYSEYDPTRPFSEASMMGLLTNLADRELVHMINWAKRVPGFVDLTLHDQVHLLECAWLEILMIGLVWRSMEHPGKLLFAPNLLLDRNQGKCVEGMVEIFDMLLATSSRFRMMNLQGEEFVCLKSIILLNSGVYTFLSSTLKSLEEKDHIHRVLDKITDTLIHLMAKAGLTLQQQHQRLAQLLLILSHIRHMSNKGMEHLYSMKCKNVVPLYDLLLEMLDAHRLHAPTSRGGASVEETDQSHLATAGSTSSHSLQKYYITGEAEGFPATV
Outline: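 Estradiol at 0.1 nM (final) stimulates the endogenous ER-alpha of VM7Luc4E2 cells carrying an ERE-driven luciferase; compounds are co-incubated 22 h at 37C and luciferase output quantified by luminescence.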

[13] = qHTS assay to identify small molecule HDAC inhibitors (AID 1259364);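 also: wild-type HCT-116 cells with endogenous class I/II HDAC activity; top concentration of the series differs between compounds; nearly all actives have a fitted effect of over 45% in size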
Outline: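 Read-out: luminescence of HDAC-Glo I/II reagent, 30 min RT, reflecting class I/II deacetylase activity in whole HCT-116 cells pre-exposed 2 h to DMSO-dissolved compounds.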

[14] = qHTS assay to identify small molecule HDAC inhibitors - cell viability counter screen (AID 1259365); also: nearly all actives have a fitted effect of over 50% in size; also: potency is read from the fitted curve at half-maximal effect
Outline: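 HCT-116 wild-type, overnight attachment; 2hr drug exposure, 37C; CellTiter-Glo luminescent ATP readout after 30min RT.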

[15] = qHTS assay to identify small molecule agonists of the sonic hedgehog signaling (Shh) pathway - cell viability counter screen (AID 1259366); also: nearly all actives have a fitted effect of over 50% in size; also: potency is read from the fitted curve at half-maximal effect
Outline: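 Compounds in DMSO were pin-transferred onto 3T3 Gli1-Luc cells that had settled 4hr; plates then stood 24hr at 37C and 5% CO2. One hour before the end, CellTiter-Fluor was added and fluorescence recorded.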

[16] = qHTS assay to identify small molecule antagonists of the sonic hedgehog signaling (Shh) pathway - cell viability counter screen (AID 1259367); also: nearly all actives have a fitted effect of over 55% in size; also: potency is read from the fitted curve at half-maximal effect
Outline: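 NIH/3T3-derived Gli1-Luc reporter cells (2,000 per well) rested 4 hr at 37 C, then received DMSO compounds plus conditioned medium. After 23 hr of treatment, CellTiter-Fluor was added for 1 hr at 37C and fluorescence read.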

[17] = A CellTox Green Cytotoxicity Assay to monitor cytotoxicity in HepG2 cells - 8 hour (AID 1224890); also: nearly all actives have a fitted effect of over 45% in size
Outline: as §3

[18] = A CellTox Green Cytotoxicity Assay to monitor cytotoxicity in HEK293 cells - 8 hour (AID 1224884); also: nearly all actives have a fitted effect of over 35% in size
Outline: as §2

[19] = target: Androgen receptor (Homo sapiens) (UniProt P10275); assay: qHTS assay to identify small molecule antagonists of the androgen receptor (AR) signaling pathway using the MDA cell line in the presence of 0.5 nM R1881 (AID 1259243); also: nearly all actives have a fitted effect of over 50% in size; also: potency is read from the fitted curve at half-maximal effect
Chain of Androgen receptor (Homo sapiens) (P10275 whole entry, looked up): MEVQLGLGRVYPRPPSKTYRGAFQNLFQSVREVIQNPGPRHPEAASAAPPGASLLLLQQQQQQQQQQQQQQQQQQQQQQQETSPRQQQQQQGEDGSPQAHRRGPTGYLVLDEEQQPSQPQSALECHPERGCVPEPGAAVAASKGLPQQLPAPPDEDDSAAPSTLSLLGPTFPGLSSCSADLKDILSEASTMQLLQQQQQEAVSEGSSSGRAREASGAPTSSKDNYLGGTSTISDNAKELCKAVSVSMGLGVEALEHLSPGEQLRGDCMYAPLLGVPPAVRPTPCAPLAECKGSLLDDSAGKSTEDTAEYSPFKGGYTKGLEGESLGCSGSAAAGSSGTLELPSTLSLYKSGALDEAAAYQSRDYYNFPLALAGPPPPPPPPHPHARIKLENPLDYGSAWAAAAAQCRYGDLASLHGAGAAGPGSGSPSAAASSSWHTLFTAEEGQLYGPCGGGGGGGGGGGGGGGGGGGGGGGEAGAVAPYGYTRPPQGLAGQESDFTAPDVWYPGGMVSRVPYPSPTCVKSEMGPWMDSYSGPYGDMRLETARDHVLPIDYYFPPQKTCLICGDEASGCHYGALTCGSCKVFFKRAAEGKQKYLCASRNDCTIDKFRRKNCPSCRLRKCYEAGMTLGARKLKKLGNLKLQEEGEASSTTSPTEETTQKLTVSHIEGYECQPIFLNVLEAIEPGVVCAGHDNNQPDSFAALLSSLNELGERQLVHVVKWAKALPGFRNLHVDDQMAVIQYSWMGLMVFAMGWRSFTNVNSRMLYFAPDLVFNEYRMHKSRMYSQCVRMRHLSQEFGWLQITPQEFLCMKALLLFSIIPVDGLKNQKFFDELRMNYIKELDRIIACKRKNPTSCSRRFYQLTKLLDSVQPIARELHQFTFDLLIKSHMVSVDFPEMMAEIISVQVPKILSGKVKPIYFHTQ
Outline: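 Reporter cells cultured without CO2 receive test chemicals, then 0.5 nM R1881 final; after 16 hr at 37C, ONE-Glo is added and light output recorded.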

[20] = qHTS assay to identify small molecule phospholipidosis (PLD) inducers (AID 1259344; active = well fitted curve in the direction sought with a large enough effect; an effect the other way counts as inactive or inconclusive)
Outline: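 HepG2 cells on collagen I, attached 4 h at 37 C, were co-treated with compound and LipidTOX Red dye for 24 h at 37 C, then fixed with paraformaldehyde plus Hoechst 33342 and imaged by high-content microscopy for phospholipid accumulation.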
% is scaled to controls: 0 for no effect and ±100 for the full control effect.

CCn1nc(C)c2c1C(=O)NCC(c1ccc(O)cc1)=N2
inactive: Potency [1] | Potency [2] | Potency [3] | Potency [4] | Potency [5] | Potency [6] | Potency [7] | Potency [8] | Potency [9] | Potency [10] | Potency [11] | Potency [12] | Potency [13] | Potency [14] | Potency [15] | Potency [16]

Nc1ccc(C(=O)OCCCOC(=O)c2ccc(N)cc2)cc1
inactive: Potency [1] | Potency [2] | Potency [3] | Potency [4] | Potency [5] | Potency [9] | Potency [17] | Potency [10] | Potency [11] | Potency [13] | Potency [14] | Potency [15] | Potency [16]
active: Potency [7] 43.6 µM

CCOC(=O)/C=C/C(=O)O
inactive: Potency [1] | Potency [2] | Potency [3] | Potency [4] | Potency [18] | Potency [7] | Potency [9] | Potency [17] | Potency [10] | Potency [11] | Potency [19] | Potency [12] | Potency [13] | Potency [14] | Potency [15] | Potency [16]

C=CCNc1nc(NCC=C)nc(N2CCN(C(c3ccc(F)cc3)c3ccc(F)cc3)CC2)n1
inactive: Potency [1] | Potency [2] | Potency [4] | Potency [18] | Potency [5] | Potency [6] | Potency [7] | Potency [8] | Potency [9] | Potency [17] | Potency [10] | Potency [13] | Potency [14] | Potency [15] | Potency [16]
active: Potency [19] 10.6 µM

CNC(=O)N(c1ccccc1)c1ccccc1
inactive: Potency [1] | Potency [2] | Potency [4] | Potency [18] | Potency [5] | Potency [6] | Potency [7] | Potency [8] | Potency [9] | Potency [10] | Potency [11] | Potency [19] | Potency [12] | Potency [13] | Potency [14] | Potency [15] | Potency [16]

CN(C(=O)C(Cl)Cl)c1ccc(OC(=O)c2ccco2)cc1
inactive: Potency [1] | Potency [2] | Potency [3] | Potency [18] | Potency [5] | Potency [6] | Potency [7] | Potency [8] | Potency [9] | Potency [17] | Potency [10] | Potency [11] | outcome [20] | Potency [13] | Potency [14] | Potency [15] | Potency [16]

CCC(C)=O
inactive: Potency [1] | Potency [2] | Potency [3] | Potency [18] | Potency [5] | Potency [7] | Potency [8] | Potency [9] | Potency [17] | Potency [10] | Potency [11] | Potency [13] | Potency [14] | Potency [15] | Potency [16]

COc1ccc(C(=O)c2cccc(O)c2)c(OC)c1
inactive: Potency [1] | Potency [2] | Potency [4] | Potency [18] | Potency [5] | Potency [6] | Potency [7] | Potency [8] | Potency [9] | Potency [17] | Potency [10] | Potency [11] | Potency [19] | Potency [12] | Potency [13] | Potency [14] | Potency [15] | Potency [16]

CCCCCCCCCCOS(=O)(=O)O
inactive: Potency [1] | Potency [2] | Potency [4] | Potency [18] | Potency [5] | Potency [6] | Potency [7] | Potency [9] | Potency [10] | Potency [11] | Potency [12] | Potency [13] | Potency [14] | Potency [15] | Potency [16]

COc1ccccc1N=Nc1c(S(=O)(=O)O)cc2cc(S(=O)(=O)O)cc(NC(C)=O)c2c1O
inactive: Potency [1] | Potency [2] | Potency [3] | Potency [4] | Potency [7] | Potency [8] | Potency [9] | Potency [17] | Potency [13]
active: Potency [10] 22.9 µM | Potency [11] 25.7 µM | Potency [14] 25.7 µM | Potency [15] 25.7 µM | Potency [16] 25.7 µM

CCC(C)(C)C1CCC(O)CC1 (stereo not drawn)
inactive: Potency [1] | Potency [2] | Potency [3] | Potency [18] | Potency [5] | Potency [6] | Potency [7] | Potency [8] | Potency [9] | Potency [10] | Potency [11] | Potency [13] | Potency [14] | Potency [15] | Potency [16]

COCC(O)CO (stereo not drawn)
inactive: Potency [1] | Potency [2] | Potency [3] | Potency [18] | Potency [6] | Potency [7] | Potency [8] | Potency [9] | Potency [17] | Potency [10] | Potency [11] | Potency [12] | Potency [13] | Potency [14] | Potency [15] | Potency [16]

Cc1occc1C(=O)Nc1ccc(C(=O)N2CCC(F)(F)/C(=C\C(=O)N3CCC(N4CCCCC4)CC3)c3ccccc32)cc1
inactive: Potency [1] | Potency [2] | Potency [3] | Potency [18] | Potency [5] | Potency [8] | Potency [9] | Potency [17] | Potency [11] | Potency [13] | Potency [14]
active: Potency [6] 5.43 µM

CC1=CC(=O)CC(C)(C)C1(O)/C=C/C(C)=C\C(=O)O (stereo not drawn)
inactive: Potency [1] | Potency [2] | Potency [3] | Potency [18] | Potency [5] | Potency [6] | Potency [7] | Potency [9] | Potency [17] | Potency [10] | Potency [11] | Potency [13] | Potency [14] | Potency [15] | Potency [16]

O=C(CCCCCCCCC#CI)Oc1ccccc1
active: Potency [5] 15.1 µM
inactive: Potency [1] | Potency [2] | Potency [3] | Potency [18] | Potency [6] | Potency [7] | Potency [9] | Potency [17] | Potency [10] | Potency [11] | Potency [19] | PLD induction [20] 8.17% [at 7.66 µM] | Potency [13] | Potency [14] | Potency [15] | Potency [16]
